# Test results taken from ChEMBL document CHEMBL1857833, “Screening and optimization of specific chemical series against human African Trypanosomiasis (HAT)”.
# Where “and” joins values, the source holds several entries; their conditions need not be identical. Identical values can stand only once. Hit rate of the full screen: of about 4,400 compounds, about 390 (8.9%) showed an effect of 50% or more. Shown is part of a subset that was picked to be rich in strong results.
# Tested on: Trypanosoma brucei
# Assay: DNDI: Inhibition of Human African Trypanosomiasis, SBRI 427, in vitro at 2 ug.mL-1
# Type: functional
row,SMILES,% inhibition
1,Cc1ccc(/C(=N/O)NC2CCCCC2)c(Oc2cc(Cl)ccc2Cl)n1,97%
2,COc1ccc(-c2nc(CNC[C@@H]3CCCO3)co2)cc1,16%
3,Fc1cccc(-c2nc(CN3CCC4CCCCC4C3)co2)c1 (configuration not stated),0%
4,Cc1ccccc1-c1nc(CN(C)C(C)c2ccccc2)co1 (configuration not stated),13%
5,CC(c1ccccc1)N(C)Cc1coc(-c2ccc(C(F)(F)F)cc2)n1 (configuration not stated),7% and -11%
6,C[C@@H]1C(NCc2coc(-c3cccs3)n2)C[C@H]2C[C@@H]1C2(C)C (some centres not stated),62%
7,CCOc1ccccc1CN/C(=N\O)c1ccc(C)nc1Oc1ccc(F)cc1,20%
8,Cc1ccc(-c2nc(CN3CC[C@H]4CCCC[C@@H]4C3)co2)cc1,25%
9,CCOc1ccccc1CN/C(=N\O)c1cccnc1Oc1ccc(C(C)C)cc1,99%
10,Cc1ccc(/C(=N/O)NCC2CC2)c(Oc2ccc3ccccc3c2)n1,17%
11,CN(Cc1ccco1)/C(=N\O)c1ccc(Oc2c(F)c(F)cc(F)c2F)nc1,-10%
12,CCC(CC)N/C(=N\O)c1cccnc1Oc1ccc(OC)cc1,100%
13,O/N=C(\NC1CCCC1)c1ccc(Oc2ccc(Cl)cc2)nc1,98%
14,Cc1ccc(/C(=N/O)NC(C)C)c(OCc2ccccn2)n1,11%
15,Cc1ccc(/C(=N/O)NCc2cccnc2)c(Oc2cccc(F)c2)n1,5%
16,c1ccc(-c2nc(CN3CCC4CCCCC4C3)co2)cc1 (configuration not stated),37%
17,CCc1nccn1Cc1coc(-c2cc(OC)c(OC)c(OC)c2)n1,9%
18,Clc1ccc(-c2nc(Cn3ccnc3)co2)c(Cl)c1,5%
19,Cc1cc(C)cc(Oc2ccc(/C(=N/O)NC3CCN(Cc4ccccc4)C3)cn2)c1 (configuration not stated),-11%
20,Brc1ccccc1-c1nc(CNCc2cccc3ccccc23)co1,-1%
21,CCN(Cc1coc(-c2ccccc2Cl)n1)c1cccc2ccccc12,-6%
22,COc1ccc(-c2nc(CN3CCN(c4ccc(C(C)=O)cc4)CC3)co2)cc1,4%
23,Cc1cc(C)cc(Oc2nc(C)ccc2/C(=N/O)N2c3ccccc3CCC2C)c1 (configuration not stated),98%
24,CSc1ccc(Oc2cc(/C(=N/O)NCc3c(F)cccc3F)ccn2)cc1,19%
25,O/N=C(\NC1CCCC1)c1ccc(Oc2cc(Cl)ccc2Cl)nc1,99%
26,CCOc1ccccc1-c1nc(CNC2C[C@H]3CC[C@@H]2C3)co1 (some centres not stated),28%

row,SMILES,% inhibition
1,COc1ccc(Oc2ncccc2/C(=N/O)NCc2ccncc2)cc1,-2%
2,O/N=C(\NCc1cccnc1)c1cccnc1Oc1ccc2ccccc2c1,-6%
3,CCc1ccc(Oc2ncccc2/C(=N/O)NCc2ccccc2)cc1,99%
4,CCOc1cccc(-c2nc(CN(C)C3CCN(Cc4ccccc4)C3)co2)c1 (configuration not stated),-2%
5,Cc1ccccc1-c1nc(CN(CCC#N)Cc2ccccc2)co1,-5%
6,COCC(C)N/C(=N\O)c1cccnc1Oc1ccccc1OCc1ccccc1 (configuration not stated),-7%
7,CN(Cc1coc(-c2ccc(Cl)cc2Cl)n1)Cc1ccco1,11%
8,Cc1ccc(CNCc2coc(-c3ccc(C(C)(C)C)cc3)n2)o1,0%
9,Cc1ccc(/C(=N/O)NC2CCCCC2)c(Oc2ccc3ccccc3c2)n1,97%
10,COc1cccc(-c2nc(Cn3nc(N)cc3C)co2)c1,18%
11,c1csc(-c2nc(CNC3CCCC3)co2)c1,-11%
12,CCC(C)(C)N/C(=N\O)c1ccc(C)nc1Oc1cccc(F)c1,13%
13,Cc1cc(Oc2ccc(/C(=N/O)NC3CCC(C)CC3)cn2)cc(C(C)C)c1 (configuration not stated),19%
14,CN(/C(=N\O)c1ccc(Oc2cccc3ccccc23)nc1)C1CCCCC1,25%
15,CSc1ccc(Oc2cc(/C(=N/O)NC3CCC(C)CC3)ccn2)cc1 (configuration not stated),9%
16,Cc1ccc(/C(=N/O)Nc2ccc(C(C)C)cc2)c(Oc2cccc(F)c2)n1,16%
17,CSc1ccc(Oc2nc(C)ccc2/C(=N/O)NCC(C)C)cc1C,-14%
18,COc1cccc(-c2nc(Cn3ccnc3C(C)C)co2)c1,5%
19,O/N=C(/c1ccc(Oc2ccc3ccccc3c2)nc1)N1CCC2CCCCC2C1 (configuration not stated),28%
20,CC1CCC(C)N1/C(=N\O)c1cccnc1OCC(C)(C)C (configuration not stated),93%
21,COc1ccc(Oc2ncccc2/C(=N/O)NCC2CCCCC2)cc1,93%
22,CC1CCCC(C)N1/C(=N\O)c1ccnc(Oc2ccc(F)c(Cl)c2)c1 (configuration not stated),9%
23,C=CCN(Cc1coc(-c2ccccc2Cl)n1)C1CCCCC1,13%
24,C#CC1(NCc2coc(-c3cccc(F)c3)n2)CCCCC1,18%
25,O/N=C(\NCc1cccs1)c1ccc(Oc2cccc3c2CCCC3)nc1,4%
26,CSc1ccc(Oc2nc(C)ccc2/C(=N/O)N2CCN(C3CCCC3)CC2)cc1C,13%

row,SMILES,% inhibition
1,CCCCC(CC)CNCc1coc(-c2ccc(C)cc2)n1 (configuration not stated),10%
2,O/N=C(\NCc1cc(F)cc(F)c1)c1ccc(Oc2cccc(F)c2)nc1,42%
3,Cc1ccc(Oc2nc(C)ccc2/C(=N/O)N2CCCCC2)c(C)c1,0%
4,c1ccc(CN2CCC(NCc3coc(-c4cccc5ccccc45)n3)CC2)cc1,66%
5,COc1ccc(Oc2cc(/C(=N/O)N3CCN(c4ccccc4)CC3)ccn2)cc1,22%
6,c1ccc2c(-c3nc(CN4CCC(N5CCCC5)CC4)co3)cccc2c1,35%
7,CCOc1ccccc1CN/C(=N\O)c1cccnc1Oc1ccc(F)cc1,5%
8,Cc1cc(C)cc(CN/C(=N\O)c2ccnc(Oc3cccc(F)c3)c2)c1,11%
9,CCOc1cccc(-c2nc(CN3CCCCC3)co2)c1,-5%
10,Cc1ccc2cccc(Oc3cc(/C(=N/O)N4C(C)CCCC4C)ccn3)c2n1 (configuration not stated),19%
11,COc1cc(C)ccc1Oc1nc(C)ccc1/C(=N/O)Nc1ccccc1,-6%
12,CC(C)c1cccc(Oc2ccc(/C(=N/O)N(C)Cc3cccnc3)cn2)c1,99%
13,CCN(CCC#N)Cc1coc(-c2ccc(Cl)cc2Cl)n1,8%
14,Cc1cc(C)cc(CN/C(=N\O)c2ccc(C)nc2Oc2ccc(C)cc2C)c1,18%
15,COCCN(/C(=N\O)c1ccc(Oc2ccc(C)cc2C)nc1)C(C)C,5%
16,CCN(Cc1coc(-c2ccc(C(F)(F)F)cc2)n1)c1ccccc1,4%
17,Cc1cc(C)n(/C(=N\O)c2ccc(Oc3ccc(Cl)cc3)nc2)n1,-5%
18,CN(Cc1coc(-c2cccc3ccccc23)n1)C1CCCCC1,82%
19,COc1cccc(Oc2ccc(/C(=N/O)N3CCN(c4ccccc4)CC3)cn2)c1,-6%
20,CC1CCC(N/C(=N\O)c2cccnc2Oc2ccc(F)cc2Cl)CC1 (configuration not stated),95%
21,CCN(CC)c1cccc(Oc2ncccc2/C(=N/O)N2CCCC2)c1,-7%
22,COc1cccc(Oc2ccc(/C(=N/O)NCC3CCCCC3)cn2)c1,87%
23,N#CCCN(Cc1coc(-c2ccc(C(F)(F)F)cc2)n1)CC1CCCO1 (configuration not stated),-3%
24,CC(=O)c1ccc(N/C(=N\O)c2cccnc2Oc2ccccc2OCc2ccccc2)cc1,-2%
25,COc1ccc(-c2nc(CNCc3cccc(C(F)(F)F)c3)co2)cc1,-13%
